# Laboratory results from the supplement of paper PMC11417369.
# ± gives the standard deviation of the averaged measurements. Over roughly 25,000 sequences, “ln(normalized median fluorescence intensity)” has its median near 7.9; the highest 2% begin near 11. The entries come from a sample that favours the highest values as a whole.
# Tested on: PfAP2-I AP2 domain 3 (GST-tagged)
# Assay: gcPBM binding intensity (ln(normalized median fluorescence intensity)); higher = stronger DNA binding
# Method in brief: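 The highest Masliner-normalised natural-log median intensity across replicate spots of either probe orientation is reported as binding intensity. GST-tagged P. falciparum DNA-binding domains expressed in E. coli were applied for 1 h to an Agilent 4 × 180k array of primer-extended double-stranded 36-bp intergenic genomic probes plus negative controls, and bound protein was detected with Alexa488 anti-GST antibody and scanned at 488 nm.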
row,Sequence,gcPBM binding intensity (ln)
1,ACAATAAATATGTGGTTGCACTTATAATATATTTAT,8.66 ± 0.4
2,TAGATATATAAATACACACACATACACAAAAAAAAA [CACACA_site7652],8.21 ± 0.45
3,TAATATAAAGAAATATCAATAATTTGGGCAAATGCC [GTGCAC_negctrl_site621],7.53 ± 0.45
4,ATTTTTTTTTTTTTATGTACATATAGGTGCAAATCA [XGTACX_site6748],11.3 ± 1
5,AATCTAATATAATGCACACATAAAAAAAAAATCAAA [CACACA_site2714],10.7 ± 0.74
6,TCTTTTACAAAAGCTATAACATTCACCACATTATAA [GTGCAC_negctrl_site133],7.68 ± 0.65
7,TCTTTCCTTATTAAAACACACAAATACATTATTTAA [CACACA_site2147],7.84 ± 0.46
8,ATAAAGAATATAAATACACACTTAAATATATATTAT [CACACA_site6071],7.64 ± 0.44
9,ACATAAATATATGACACACACACATATTATATATAT [CACACA_site3065],8.36 ± 0.52
10,ATATTATATTTCTTTTGTACATATTATATAATATAT [XGTACX_site7198],8.1 ± 0.56
11,GCTTCTTAATATCATACACACATAGATATATTTATA [CACACA_site5676],8.11 ± 0.58
12,TATTTAATTATATAAAATTAAATTTTTAATTCTTCC [CACACA_negctrl_site473],7.28 ± 0.53
13,TATATATAAATATATACACACATGAAAATAAATAAA [CACACA_site2514],7.67 ± 0.45
14,ATTATCCATCAAAAGGTGCAAATTTTTAATTATAAA [GTGCAC_site9932],10.5 ± 0.49
15,AAAATAAATAAAAAAAGTACATATATAATTTATAAA [XGTACX_site2411],7.75 ± 0.39
16,ATCAAAAATATAAAAAATATAAACAATTTATTATCA [CACACA_negctrl_site768],7.32 ± 0.47
17,AAATATTATAGCACCACACACTTATTTTATTTATAT [CACACA_site7133],10.8 ± 0.55
18,ACCCATTTGATAATAATGCACACCACATATATTTAT [CACACA_site3061],11 ± 0.63
19,AACAACAACTAATATGCACACATTTAAAAACAAAAT [CACACA_site2440],9.42 ± 0.26
20,TGTGCCCAAAATTATGCACACACCTAAAATTAATTT [CACACA_site2914],10.3 ± 0.4
21,TTTTTTTTTCTTCTTTTCAAATTTAAGAAATTATAA [CACACA_negctrl_site18],7.55 ± 0.57

row,Sequence,gcPBM binding intensity (ln)
1,ACTACATAATACTATTCACACATTTTTTTTTTTTTT [CACACA_site5794],7.83 ± 0.58
2,TCGTTATCCATCTTCACACATATATATAGTAATATA [CACACA_site5492],8.27 ± 0.49
3,AACAATTATTTATCTACACACTTTTATGTTATTTAC [CACACA_site9],7.88 ± 0.67
4,ATCAACATTATGGTTAGTACTTAGTGAATTGTTAAT [XGTACX_site4926],7.63 ± 0.59
5,AATTAATGGCTAAAGGTGCACAATATATATATTACA,11.3 ± 0.19
6,TAATGGAAACCATTTATTTTCTGCAATATATTTTTT [CACACA_negctrl_site1653],7.67 ± 0.35
7,AATATCATTATATAAGTGCATTTTTTAAAAGATAAA [GTGCAC_site9479],9.04 ± 0.22
8,ATTTTCTTTCTATGCACACGCACGTATTTGCACCCA [CACACA_site3350],11.5 ± 0.39
9,AAATATTTATAGGTTTGTACTTATAAATAAAAAAAA [XGTACX_site7360],7.83 ± 0.41
10,ATACATTCAAAATATACACACATATATCTATAATAT [CACACA_site6576],7.69 ± 0.65
11,TAAGTAATAGTTTGTGCACACTCAAGTATATCATAT [CACACA_site4035],10.8 ± 0.28
12,TCAACACACGTGGAATGTACTTTAGTATAAGAATTC [XGTACX_site7842],7.74 ± 0.64
13,AAATTTATATAATATTGTACATTAAAAATTATATAT [XGTACX_site8009],7.73 ± 0.3
14,AATTTATAAGAATAAAGTACTAAAGATACAACTTTA [XGTACX_site7153],7.53 ± 0.4
15,AAATTTAATTTTATATCACACATTAAATTTTAATGG [CACACA_site4251],7.65 ± 0.58
16,GTCATCAAGTATTAAGTGCATTAAAAATAAAATATA,11.3 ± 0.62
17,TTATATGCATAAAAAGGTACACATATATAAATAAAT [XGTACX_site6894],8.23 ± 0.4
18,GTTATAACTCAAATATGTACATATTATAAAACATAT [XGTACX_site6693],7.92 ± 0.47
19,GTTATAATTGAACTAGTGCATAAATATATTTTAATT [GTGCAC_site9851],11.1 ± 0.45
20,TATTGGATCACACAAAAATGTATAAATAAATAGAAA [TGCATGCA_negctrl_site490],7.7 ± 0.61
21,ATGTATATATATATATGTACTAATTAGTAATTTACG [XGTACX_site6276],7.87 ± 0.32

row,Sequence,gcPBM binding intensity (ln)
1,TACTTTTTTTTTTTTTTTTTTTTTTTTTCCCTTTTT [CACACA_negctrl_site761],7.47 ± 0.53
2,TTCTTCTGTTTTATTACACACCATTTTGTGGATACA [CACACA_site5181],8.38 ± 0.71
3,AAAAAAAAAAAAAGGTGTACATGCAAAATAAATTCT [XGTACX_site4592],8.56 ± 0.35
4,AAAATTAGATTATGCACACACACTTAAAAATAATAA [CACACA_site1975],9.97 ± 0.46
5,TAATATATAACGTGCACACACACATCTACGTATGAA [CACACA_site5080],10.82 ± 0.099
6,TGCATTATTTACAAGGTGCGTTACAAATGTGTAACA [GTGCAC_site9442],11.3 ± 0.88
7,TAAATTTAGAAACACACACACATATATATATATATA [CACACA_site847],9.36 ± 0.38
8,ATATATATATATTTCGCACACATAATCTTATTAAAT [CACACA_site2579],9.22 ± 0.31
9,ATTGTATTAAAATGCACACATATCAAGAGGAATTTT [CACACA_site283],9.095 ± 0.064
10,CTGAAATTAACAAAAGTGCATAAAAATAAAAAATAT [GTGCAC_site9652],10.8 ± 0.38
11,AAATAATATTGAAAAGTGCATATTTTTGTTGATATA,9.15 ± 0.21
12,TATAATAATATTATAGTGCATATTATTTATATATAA [GTGCAC_site9820],9.72 ± 0.16
13,CATATTATTATTTTGGTGCATACTTATATATATTTT,9.53 ± 0.085
14,GTTAATATTTTTGGGGGTACTTAAAAAAAAAAAAAA [XGTACX_site1477],9.29 ± 0.26
15,TATGTATAAATATATGCACACATATATATATTTATA [CACACA_site9150],8.85 ± 0.26
16,TTTTTTGCTAAGTGTACACAAATGTTTATTAATTTA [CACACA_site5859],8.42 ± 0.27
17,TATGTATTAATGAGAACATGCAAAATAATAAACAAT [TGCATGCA_site362],8.45 ± 0.59
18,AAAATATAAAATAATGCACACATAAACAAAAAATCA [CACACA_site8382],10.8 ± 0.96
19,TATAAAAATATTTCTACACACATTAATATATATATA [CACACA_site1150],8.97 ± 0.042
